Our source for the Potency values is PubChem BioAssay (NCATS).

Holding throughout (assay): Primary qHTS to identify gynecologic anti-cancer compounds using libraries of approved drugs and bioactive compounds (AID 1345084); further: nearly all actives have a fitted effect of over 55% in size
Holding throughout (settings): Gynecologic cancer cell panel viability, ATPlite luminescence, 48 h; series mostly up to 57.5 µM
(qHTS replaces the single test concentration by a dilution series.)

One assay relates to SKOV3. The essentials:
(§1)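 Luminescence from the ATPlite ATP-monitoring reagent indicates viable cell number; lower signal means cytotoxicity. Cells received compound 16 h after seeding and were exposed for 48 h across five concentrations.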

For a further assay, the system named is Tov-21-G. Summed up:
as §1

Another assay concerns Tov112D. The essentials:
as §1

Inconclusive results are not listed. Unmarked numbers belong to inactive results. The source made the active and inactive calls. The call rests on the fitted dose curve; in most records, active means well fitted cell-killing curve with a large enough effect; inconclusive means small, poorly fitted or top-dose-only effect, or effect the other way; inactive means flat fitted curve, though single readings scatter.
Potency means the concentration at half of the fitted maximal effect.

Take `CNC(=O)c1ccc2c(c1)CCO[C@H]2CCN1CCN(c2ccc(OC)cc2)CC1`: the Potency entry in the assay with SKOV3, in the assay on Tov-21-G and in the assay with Tov112D was “inactive” in each case.

`Cn1cc(C2=C(c3coc4ccccc34)C(=O)NC2=O)c2cc(Br)ccc21`: the Potency result with SKOV3, with Tov-21-G and in the assay on Tov112D was “inactive” in each case.

For `NS(=O)(=O)c1ccc(N2CCN(CC[C@@H]3OCCc4ccccc43)CC2)cc1`, the Potency result with SKOV3, in the assay with Tov-21-G and in the assay on Tov112D was “inactive” each time.

With `COc1ccc([C@H]2OC[C@H]3O[C@@H](O[C@H]4[C@@H]2NC[C@@H]4O)[C@H](O)[C@H]3O)cc1`, the Potency in the assay with SKOV3 was 3.98 µM (active); with Tov-21-G, 2.82 µM (active); in the assay with Tov112D, 5.62 µM (active).

With `COc1ccc(NC(=O)C2C[C@H](C)CC[C@H]2C(C)C)cc1` (stereo partly specified), the Potency result in the assay with SKOV3, in the assay on Tov-21-G and in the assay with Tov112D was “inactive” in each case.

Take `CCCCOC(=O)NS(=O)(=O)c1sc(CC(C)C)cc1-c1ccc(Cn2ccnc2)cc1`: the Potency entry in the assay on SKOV3, with Tov-21-G and in the assay on Tov112D was “inactive” each time.

Turning to `O=C(Nc1ccccc1)N1CCC(Cc2cnc3ccccc3c2)CC1`, the Potency result in the assay with SKOV3, in the assay with Tov-21-G and in the assay with Tov112D was “inactive” throughout.

Regarding `Nc1ncnc2c1c(-c1ccc(Cl)cc1)nn2-c1cccc(-c2cnnn2Cc2cccc(-c3ccccc3)c2)c1`, the Potency entry in the assay with SKOV3, in the assay with Tov-21-G and with Tov112D was “inactive” throughout.

Take `NCC(CNc1nc(Nc2cccc(NC(=O)N3CCCC3)c2)ncc1I)C(=O)c1cccs1` (stereo unspecified): the Potency entry in the assay on SKOV3, with Tov-21-G and with Tov112D was “inactive” each time.

With `C=C1C(=O)O[C@@H]2C=C(COC(C)=O)CC/C=C(\CO)CC[C@@H]12`, the Potency result with SKOV3, in the assay on Tov-21-G and in the assay with Tov112D was “inactive” throughout.

For `Cc1cn2cc(C(=O)N(C)CCO)cc(NC3CCOc4cccc(C)c43)c2n1` (stereo unspecified), the Potency entry in the assay with SKOV3, in the assay on Tov-21-G and in the assay on Tov112D was “inactive” throughout.

Consider `O=C([C@@H](Cc1cccc(C(F)(F)F)c1)NS(=O)(=O)c1cc(F)c2c(c1)CCNC2)N1CCCC1`, for which the Potency result with SKOV3, in the assay with Tov-21-G and in the assay on Tov112D was “inactive” each time.

As to `CCC(C)CNCC(=O)N1CCc2sccc2C1COc1cccc(C)c1` (stereo unspecified), the Potency result with SKOV3, in the assay on Tov-21-G and with Tov112D was “inactive” each time.

`C#CCNCc1cc2cc(OCc3ccccc3)ccc2[nH]1`: the Potency result with SKOV3, in the assay with Tov-21-G and in the assay with Tov112D was “inactive” throughout.

Take `COc1cc(N(C)CCN(C)C)c(N)cc1Nc1nccc(-c2cn(C)c3ccccc23)n1`: the Potency entry in the assay on SKOV3, in the assay on Tov-21-G and in the assay on Tov112D was “inactive” in each case.

Turning to `NS(=O)(=O)c1ccc(N2N=C(c3ccccc3)CC2c2ccccc2)cc1` (stereo unspecified), the Potency entry in the assay on SKOV3, in the assay with Tov-21-G and in the assay on Tov112D was “inactive” throughout.

In the case of `CC1CCC(=O)CC(SCC(O)C(=O)O)CCC(=O)O1` (stereo unspecified), the Potency result with SKOV3, in the assay with Tov-21-G and in the assay with Tov112D was “inactive” throughout.

As to `c1cc(-c2cnn3cc(-c4ccc(N5CCNCC5)cc4)cnc23)c2cccnc2c1`, the Potency result with SKOV3, in the assay on Tov-21-G and in the assay with Tov112D was “inactive” throughout.

For `COc1cc(C(=O)O)ccc1NC(=O)C1NC(CC(C)(C)C)C(C#N)(c2ccc(Cl)cc2F)C1c1cccc(Cl)c1F` (stereo unspecified), the Potency entry with SKOV3, with Tov-21-G and with Tov112D was “inactive” throughout.

For `CCCOc1ccc(S(=O)(=O)N2CCN(CCO)CC2)cc1-c1nc2c(CCC)cn(CC)c2c(=O)[nH]1`, the Potency result in the assay with SKOV3, in the assay on Tov-21-G and in the assay on Tov112D was “inactive” throughout.

As to `COC(=O)c1ccc2c(c1)[nH]c1ncnc(NCCCN3CCCCC3)c12`, the Potency entry in the assay on SKOV3, in the assay on Tov-21-G and in the assay on Tov112D was “inactive” in each case.

On to `CC(=O)C1(C)CCC2C3C=C(C)C4=CC(=O)CCC4(C)C3CCC21C` (stereo unspecified), for which the Potency entry in the assay with SKOV3, in the assay on Tov-21-G and in the assay with Tov112D was “inactive” each time.

As for `CC(=O)OC[C@]12[C@H](OC(C)=O)C(=O)[C@@H]3[C@@H](O)[C@@]14O[C@@]3(C)COC(=O)c1cccnc1[C@@H](C)[C@H](C)C(=O)O[C@@H]([C@H](O)[C@@H]2OC(C)=O)[C@]4(C)O`, the Potency entry with SKOV3, in the assay on Tov-21-G and with Tov112D was “inactive” each time.

On to `C/C=C(\C)C(=O)O[C@@H]1[C@@H](C)[C@]2(O)[C@@H]3C=C(C)C(=O)[C@H]3CC(CO)=C[C@H]2C2C(C)(C)[C@@]21OC(=O)C(C)CC` (stereo partly specified), for which the Potency result with SKOV3, with Tov-21-G and with Tov112D was “inactive” each time.

For `CC1(C)CCCC2(C)C1C(OC(=O)/C=C/C=C/C=O)C=C1COC(=O)C12O` (stereo unspecified), the Potency entry with SKOV3, in the assay on Tov-21-G and with Tov112D was “inactive” in each case.

Regarding `COC(=O)c1ccc2c(c1)nc(NC(=O)c1ccccc1)n2CCCc1ccccc1`, the Potency result in the assay with SKOV3, in the assay on Tov-21-G and in the assay with Tov112D was “inactive” in each case.

Take `O=C(NCCCN1CCC2(CC1)OCc1ccccc12)[C@H]1CCCN1Cc1ccccc1`: the Potency result with SKOV3, in the assay with Tov-21-G and with Tov112D was “inactive” throughout.

In the case of `COc1ccc(C[C@H]2COC(=O)[C@@H]2Cc2ccc(O[C@@H]3O[C@H](CO)[C@@H](O)[C@H](O)[C@H]3O)c(OC)c2)cc1OC`, the Potency in the assay on SKOV3 is 4.47 µM (active). For the same compound, the Potency entry in the assay on Tov-21-G and in the assay on Tov112D was “inactive” in each case.

On to `CC(=O)C1=C(O)C=C2Oc3c(C(C)=O)c(O)c(C)c(O)c3[C@]2(C)C1=O`, for which the Potency entry in the assay on SKOV3, in the assay on Tov-21-G and in the assay on Tov112D was “inactive” each time.

As to `Cc1nnc(-c2ccc(-c3ccc(C(=O)Nc4ccc(O)c(N5CCN(C)CC5)c4)cc3)c(C)c2)o1`, the Potency entry in the assay on SKOV3, in the assay with Tov-21-G and in the assay on Tov112D was “inactive” throughout.

For the compound `Cc1ccc(N2CCN(S(=O)(=O)N3CCCCC3)CC2)c(C)c1`, the Potency entry with SKOV3, in the assay on Tov-21-G and with Tov112D was “inactive” each time.

Take `Cc1cc2c(cc1N1C(=O)c3cccc4c(CCCO)ccc(c34)C1=O)n(C)c(=O)n2C`: the Potency entry in the assay on SKOV3, with Tov-21-G and with Tov112D was “inactive” in each case.
